Data: PubChem BioAssay (EPA / NIEHS)
Results filed as inconclusive are left out. Active and inactive are the calls of the source. How the source made its calls: active means hit-call score of the fitted dose curve at least 0.9, where 1 is the maximum; inconclusive means response in the unintended direction; inactive means score below 0.9.

Target: AR (gene 367) (UniProt P10275)
Experiment: ACEA_AR_agonist_80hr: ACEA Biosciences xCELLigence Real-Time Cell Analysis on Androgen Receptor Agonism for Proliferation (AID 2283783);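 further: hits increase impedance growth signal above DMSO baseline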
Method in brief: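 Proliferation of 22Rv1 prostate cancer cells tracked by electrical impedance, endpoint taken at 80 hours after dosing. Eight-point 1:4 dilutions from 100 uM maximum final, duplicate; testosterone and MG132 as positive controls, assay media as negative.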

AR (gene 367), sequence (P10275 whole entry, looked up): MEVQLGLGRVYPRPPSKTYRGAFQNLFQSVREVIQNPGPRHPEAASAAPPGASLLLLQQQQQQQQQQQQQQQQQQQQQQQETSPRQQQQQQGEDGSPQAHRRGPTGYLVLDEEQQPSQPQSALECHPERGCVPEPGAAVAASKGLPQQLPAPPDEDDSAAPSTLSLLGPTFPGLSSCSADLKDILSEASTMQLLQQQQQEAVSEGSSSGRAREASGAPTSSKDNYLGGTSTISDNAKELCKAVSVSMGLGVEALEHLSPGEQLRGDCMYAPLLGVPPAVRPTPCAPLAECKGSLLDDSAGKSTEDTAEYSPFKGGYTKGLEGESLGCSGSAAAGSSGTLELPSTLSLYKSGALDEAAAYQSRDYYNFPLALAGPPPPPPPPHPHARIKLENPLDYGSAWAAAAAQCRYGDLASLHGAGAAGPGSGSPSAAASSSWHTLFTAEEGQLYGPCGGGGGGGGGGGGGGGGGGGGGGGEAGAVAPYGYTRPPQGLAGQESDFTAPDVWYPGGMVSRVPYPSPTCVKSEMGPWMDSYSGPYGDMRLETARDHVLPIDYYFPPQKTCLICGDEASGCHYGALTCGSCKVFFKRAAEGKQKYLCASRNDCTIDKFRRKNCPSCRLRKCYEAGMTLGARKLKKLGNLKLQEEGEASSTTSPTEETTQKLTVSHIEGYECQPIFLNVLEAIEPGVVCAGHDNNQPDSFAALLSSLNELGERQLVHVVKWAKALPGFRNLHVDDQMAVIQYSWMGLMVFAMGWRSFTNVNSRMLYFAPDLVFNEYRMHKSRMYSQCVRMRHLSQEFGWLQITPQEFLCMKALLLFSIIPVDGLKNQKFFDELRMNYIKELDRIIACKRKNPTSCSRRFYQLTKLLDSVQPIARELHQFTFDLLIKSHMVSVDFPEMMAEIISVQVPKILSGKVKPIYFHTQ

C[C@]12CC[C@@H]3c4ccc(O)cc4C[C@@H](CCCCCCCCCS(=O)CCCC(F)(F)C(F)(F)F)[C@H]3[C@@H]1CC[C@@H]2O (stereo partly specified)
outcome: inactive
